# Data from the supplement of paper PMC6555819.
# Tests used:
# Test in all cases: PBM binding z-score (relative to random genomic background probes); higher = stronger binding; sequences stand for … in GC…GCGATTGACAGCGTAGAATGAAGG
# [1] = system: PPARg:RXRa DBDmut IVT, anti-RXR (DBD mutation: RXRa K156A/R161A, NR concentration 270 nM, RXRa partner concentration 90 nM)
# Summary of the method: (§1)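 The probes on custom Agilent 4×180K protein-binding microarrays were double-stranded, with 34-nt variable regions bearing direct-repeat seeds, single-nucleotide variants, half-site ablations and random human genomic background sequences. Incubation lasted 1 h with ligand-free nuclear receptor dimers in PBS pH 7.4, 2% milk, 0.02% Triton X-100, 1 mM DTT, 0.2 mg/mL BSA and 0.4 mg/ml salmon testes DNA. Antibodies against each partner (one per run) detected bound dimers, and fluorescence scans were regression-normalized. Binding z-scores take the random background probes as reference.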
# [2] = system: PPARg:RXRa IVT, anti-PPARg (NR concentration 270 nM, RXRa partner concentration 90 nM)
# Summary of the method: as §1
# [3] = system: PPARg DBDmut:RXRa IVT, anti-PPARg (DBD mutation: PPARg1 K132A/R137A, NR concentration 270 nM, RXRa partner concentration 90 nM)
# Summary of the method: as §1
# [4] = system: PPARg DBDmut IVT, anti-PPARg (DBD mutation: PPARg1 K132A/R137A, NR concentration 270 nM)
# Summary of the method: as §1
# [5] = system: PPARg homodimer (NR concentration 180 nM)
# Summary of the method: as §1
# [6] = system: PXR:RXRa (NR concentration 270 nM, RXRa partner concentration 90 nM)
# Summary of the method: as §1
# [7] = system: PXR homodimer (NR concentration 270 nM)
# Summary of the method: as §1
# [8] = system: RARa:RXR (NR concentration 270 nM, RXRa partner concentration 90 nM)
# Summary of the method: as §1
# [9] = system: RARa homodimer (NR concentration 270 nM)
# Summary of the method: as §1
# [10] = system: RARb:RXRa (NR concentration 270 nM, RXRa partner concentration 90 nM)
# Summary of the method: as §1
Sequence,PBM binding z-score [1],PBM binding z-score [2],PBM binding z-score [3],PBM binding z-score [4],PBM binding z-score [5],PBM binding z-score [6],PBM binding z-score [7],PBM binding z-score [8],PBM binding z-score [9],PBM binding z-score [10]
GCAAGCAGGCCATTTGGGTCACTCAATGACGGGC,1.67,2.35,-0.319,-0.988,0.0293,0.422,0.0274,0.6,-0.747,1.33
GCGACTAGGGCATCAGCAGGTTACCATAACTTAA,4.76,3.7,-0.562,-0.523,0.128,-0.0606,-0.519,0.482,-0.519,1.13
ACAGACAGGTGAGTGAAGGTAACTCAACTGGACG,0.567,0.507,-0.777,-0.0154,-0.369,-0.316,-0.108,0.0758,-0.165,0.486
GGAACGAGGGCATTCGAGGTGATAGCATGGCGAT,3.12,2.76,0.0817,-0.391,0.378,2.36,0.0978,1.4,-0.289,1.97
ATCTGTAGGTAAAAGTTCAGTGAATCCCGAGGAT,1.88,3.51,0.891,0.681,1.13,2.01,1.1,2.07,1,2.38
GCTCGGTGGACAAGGTCAGAGCTTTGTCCGTAGA,0.124,0.413,-1.69,-0.301,0.136,1.68,-0.455,2.25,-0.966,2.68
GGAACGAGGGCAAGTTGCTAGCAGAGTTTGATGG,3.85,2.46,-0.00966,-0.739,-0.336,0.59,0.303,0.0596,-0.257,2.52
ATATGTAGGATAAGGGTCATTCAGGTTGGTTCGC,4.06,5.32,1.23,0.978,3.23,4.9,2.87,4.72,2.11,3.18
ATCTCTATGTAAGACTCAGTTCAGTGAAGAACGC,-0.194,-0.197,0.298,1.3,0.674,0.52,1.01,0.0686,0.753,0.0321
TCATATAGGTAAAGGTGATAGTCGAACGATATGA,3.45,3.38,1.17,1.36,0.694,0.398,0.262,0.569,0.68,1.09
CCTTACGGGTCACTCGAGGTTATAGCATCGGAGT,2.22,3.7,0.422,0.0524,1.69,5.71,0.375,3.69,0.443,3.91
TCTGCTAGTTCAGTTGGTCAGCTAACGAGCTGCC,0.762,0.394,-0.505,-0.636,-1.77,-0.0751,-0.641,-0.244,-1.61,0.778
CCTGTTAGGTCATGGTCAGCTAATCTACAGTATG,3.41,2.86,0.756,1.29,2.12,1.77,0.504,2.9,0.828,4.16
GCAGCTAGGTCAACTGATGGTCAGCTAAAGCTCG,4.33,4.15,-0.285,-1.01,1.13,1.2,-0.968,2.49,-0.66,4.24
TCTAGTTGGTCACGGAGATCACACACGACGGGTA,2.55,2.3,0.815,0.952,0.853,0.363,0.241,0.735,0.576,1.57
CCTGCTAGGTCAGTGGTCAGCTAAAGCAGCTCGC,3.16,2.76,-1.08,-1.65,0.944,-0.0429,-0.667,0.509,-0.82,3.42
TCTATTAGTTGAGTAGGGCAACCGAAACAGCGGA,2.19,2.75,0.301,0.883,0.0171,-0.0938,-0.0884,0.248,-0.221,0.507
TCTAGTTGGTCCCGGAGGTCACACACGACGGGTA,1.7,1.82,0.461,1,2.76,4.18,1.4,4.64,1.21,3.41
CCGACTGGGGCAGAGGTTACCATACTCAGTACGA,3.08,4.26,-0.117,-0.682,1.22,0.917,-0.23,1.94,-0.251,1.34
GCTACTGGGGCATCAGCAGGTTACCATAACTTAA,5.96,5.52,0.447,0.741,0.599,0.0663,-0.537,0.497,-0.28,0.962
ATATGTAGGTTAGCTGGTGTCATTCAGACTAGGC,6.77,6.16,2.14,1.6,1.06,1.65,0.392,1.44,0.23,0.987
GCTTGTATATCAAGGTTAAGAAAGACTAAGCTAA,0.247,0.653,0.195,0.533,-0.0686,0.625,-0.223,0.967,0.663,1.03
ATACCAAGGTGATCGTGATGTCGTTGATACTAAC,0.486,0.996,0.919,1.1,0.247,-0.038,0.104,0.057,0.517,0.325
CAAACTAGGTCACGTAAGGTCAAAGTCGAATGAC,8.55,9.19,2.78,1.76,2.46,6.83,2.57,6.43,1.84,5.38
CCGACTGGGGCATAAGGTGACCATAAGCCAGCCC,2.39,3.15,-0.511,-1.28,0.186,-0.504,-0.373,0.332,-0.248,1.23
